# In PubChem BioAssay:
# Molecular target: Left-right determination factor 2 (Homo sapiens) (UniProt O00292)
# Assay: LEFTY2 binders on small-molecule microarrays, primary screen, biochemical, small-molecule microarray, 635 nm fluorescence scan (AID 1110)
# Details: LEFTY2 binding, higher = more signal
# Chain of Left-right determination factor 2 (Homo sapiens) (O00292 whole entry, looked up): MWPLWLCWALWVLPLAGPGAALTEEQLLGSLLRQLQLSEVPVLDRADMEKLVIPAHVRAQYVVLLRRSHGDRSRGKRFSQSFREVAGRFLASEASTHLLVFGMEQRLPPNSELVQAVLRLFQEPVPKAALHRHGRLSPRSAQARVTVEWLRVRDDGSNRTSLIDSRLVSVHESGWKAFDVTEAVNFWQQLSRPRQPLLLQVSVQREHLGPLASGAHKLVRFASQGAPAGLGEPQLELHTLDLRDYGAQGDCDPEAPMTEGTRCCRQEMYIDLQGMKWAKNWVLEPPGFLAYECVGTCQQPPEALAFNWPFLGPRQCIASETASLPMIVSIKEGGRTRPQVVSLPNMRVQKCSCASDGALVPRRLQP
row,SMILES,composite z-score
1,CC(C)N1C(=O)C[C@@](C(=O)NC2CC2)(c2ccc([N+](=O)[O-])cc2)[C@H]1c1ccc(CO)cc1,-1.15
2,Oc1ccc2cc[n+](Cc3cc4c(cc3Br)OCO4)cc2c1,-0.929
3,CCOC(=O)C[C@H]1[C@H](OC(=O)c2ccc(-c3ccccc3)cc2)[C@@H](NC(=O)CC(C)C)c2cc(OCCCO)ccc2N1C(=O)c1ccc2ccccc2n1,0.218
4,CCCCC(CC)C(O)C1C=CC2C(=O)N(c3ccccc3)C(=O)C2N1Nc1ccccc1F (stereo not given),-0.285
5,CCOC(=O)C[C@H]1[C@H](OC(=O)c2ccccc2-c2ccccc2)[C@@H](NC(=O)c2ccc3ccccc3n2)c2cc(OCCCO)ccc2N1C(=O)Cc1ccc(OC)cc1,0.414
6,COCCCNC(=O)[C@@]1(CCC(=O)OC(C)(C)C)N=C(c2ccc(OCCCO)cc2)O[C@H]1c1ccccc1N=[N+]=[N-],0.473
7,OCCCC1=CC(c2ccc(CN3CCCC3)cc2)N(Cc2cc3c(cc2Br)OCO3)CC1 (stereo not given),0.477
8,CCOC(=O)C[C@H]1[C@H](OC(=O)Cc2ccc3c(c2)OCO3)[C@@H](NC(=O)C2CCCCC2)c2cc(OCCCO)ccc2N1C(=O)c1ccccc1,-0.684
9,COCC(=C=CC[C@H](O)c1ccccc1OCCO)C[C@H](O)c1ccccn1,0.155
10,[N-]=[N+]=NCc1ccccc1[C@@H]1OC(c2ccc(OCCCO)cc2)=N[C@]1(CCS(=O)(=O)c1ccccc1)C(=O)O,-0.151
